High-throughput results as filed in PubChem.
TRHR agonist = activates the human TRH receptor | P34981 | TRHR cells, calcium flux fluo-8, FDSS agonist mode | activation, % at 2 µM | 0.18% of 360,000 active | AID 493084
Target sequence (P34981 whole entry, looked up): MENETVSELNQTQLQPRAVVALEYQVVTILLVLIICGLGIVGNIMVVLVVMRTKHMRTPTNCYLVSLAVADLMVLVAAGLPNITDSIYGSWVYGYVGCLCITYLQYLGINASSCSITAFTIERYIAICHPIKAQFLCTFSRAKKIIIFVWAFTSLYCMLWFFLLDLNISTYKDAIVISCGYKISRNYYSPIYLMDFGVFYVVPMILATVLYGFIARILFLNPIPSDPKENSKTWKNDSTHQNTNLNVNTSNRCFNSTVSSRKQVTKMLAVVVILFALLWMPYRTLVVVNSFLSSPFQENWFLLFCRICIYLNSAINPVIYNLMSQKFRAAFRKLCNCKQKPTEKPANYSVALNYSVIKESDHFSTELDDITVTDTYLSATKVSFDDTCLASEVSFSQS
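In this calcium-flux screen, cells bearing human TRHR are dye-loaded with fluo-8, baselined for 10 cycles, then exposed to library compounds; positive kinetic calcium responses during the agonist phase mark hits, with TRH as control.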
D1 agonist = human D1 receptor agonism. P21728. HEK293 T-REx D1 cells, calcium flux, agonist mode. activation, % at 2 µM. 1% of 360,000 active
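Tetracycline-induced HEK293 TREx D1 cells, force-coupled to calcium signalling, were dye-loaded with a no-wash calcium kit. Compound was pin-added after a 10 s baseline. Fluorescence was read kinetically at 1 cycle/s for 180 s, with calcium rises flagged as agonism.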
D1 potentiator = potentiators of human D1 dopamine receptor; HEK293 TREx D1 cells, calcium flux, dopamine EC20 potentiation; 0.036% of 360,000 active; AID 504651; potentiation, % at 10 µM; in the data active = potentiation above about 30%
D1 antag = antagonists of human D1 dopamine receptor; P21728; HEK293 TREx D1 cells, calcium flux, dopamine EC80; active compounds read low; activity change, negative = inhibition, % at 10 µM; 3.2% of 360,000 active; AID 504652; in the data active = activity change below about -30%
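Inducible Hek293 Trex D1 cells (tetracycline, overnight, 30 C). Calcium dye 30–90 min RT. Antagonist mode: EC80 dopamine added after 180 s compound read.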
TRHR PAM = TRH receptor (human) allosteric enhancement; enhancement, % at 2 µM; TRHR cells, fluo-8 calcium fluorescence, EC20 TRH enhancement; P34981; 0.66% of 360,000 active; AID 493056; in the data active = enhancement above about 30%
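TRHR-expressing cells loaded with fluo-8 calcium dye were read kinetically (ex 480/em 530) during compound addition, then stimulated with an EC20 of TRH (10 nM final). Enhancement of the Gq-mediated intracellular calcium response was scored.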
Of the large screens only hits and unclear results are named; the others gave an inactive call; ! = not active in a repeat. Rows were chosen to be rich in hits. Some 4.6% of all compounds tested hit in one or more screens of this group. Rule as the data show it, unless noted: active = activation above about 30%; inactive = the rest.

COc1ccc(-c2cc(C)no2)cc1S(=O)(=O)NC1CCC(C)CC1 (stereo unspecified)	none
COc1ccc(OC)c(-n2c(-c3ccc(S(C)(=O)=O)cc3)cc(C=O)c2C)c1	none
Nc1n[nH]c(N)c1N=Nc1ccccc1F	D1 antag -35
Cc1cc(-c2nnc3n2N=C(c2ccc(-c4ccccc4)cc2)CS3)n[nH]1	D1 agonist 63
COc1ccc(-c2c3c(=O)n(C)c(=O)n(C)c3c3c(-c4cccc(C)c4)nc4ccccc4n23)cc1	none
COc1cc2c3nnc(-c4ccc(F)cc4)c-3cn(Cc3ccc(F)cc3)c2cc1OC	D1 antag -37
CCOC(=O)CN1CCC(c2cc(-c3ccc(Cl)cc3)n[nH]2)CC1	none
CCOc1ccc(CNC(=O)C2=Cc3cc(Br)ccc3OC2)cc1OC	D1 antag -38
COC(=O)C1CCN(C(c2cc(OC)c(OC)c(OC)c2)c2sc3nc(C)nn3c2O)CC1 (stereo unspecified)	TRHR PAM 31
Cc1ccc(NS(=O)(=O)c2ccc3c(c2)oc(=O)n3C)cc1	none
NC(=O)c1nsc(C(=O)N(c2ccccc2F)C(C(=O)NCc2ccc(F)cc2)c2ccc(O)cc2)c1N (stereo unspecified)	TRHR PAM 30
CCCCC(=O)Nc1ccc(C(=O)Nc2ccc(OC)cc2[N+](=O)[O-])cc1	D1 agonist 41
COc1ccc(Cl)cc1NC(=O)c1nc(S(C)(=O)=O)ncc1N(Cc1ccc(C)cc1)Cc1ccco1	none
CC(=O)Nc1cc(C(N)=O)c(Cl)cc1Cl	D1 antag -31
CC1(C)CC(=O)C2=C(C1)Nc1ccccc1N1C(=O)c3ccccc3C21 (stereo unspecified)	D1 antag -42
N#Cc1ccccc1Cn1c(=O)n(CCCC(=O)NCc2ccccc2Cl)c(=O)c2ccccc21	none
COCCN(Cc1cc2cc3c(cc2nc1Cl)OCO3)C(=O)c1ccc(C)cc1	D1 agonist 66
CCCn1c(=O)c(C(=O)Nc2ncccc2C)c(O)c2ccccc21	D1 agonist 49
Cc1cc(C)cc(NC(=O)CN2C(=O)COc3ccc(S(=O)(=O)Nc4ccccc4)cc32)c1	none
c1coc(-c2nc3ccccn3c2Nc2ccc3c(c2)OCCO3)c1	D1 antag -48.6
O=C(COC(=O)CNC(=O)c1ccc(Cl)cc1Cl)Nc1cccc(S(=O)(=O)N2CCCC2)c1	D1 antag -31.8
O=C(COC(=O)CNC(=O)c1ccccc1F)Nc1cccc(S(=O)(=O)N2CCCCCC2)c1	none
O=C(COC(=O)C12CC3CC(CC(C3)C1)C2)Nc1nccs1	D1 antag -34
CCOc1cc2sc(N3CCC(C(=O)Nc4ccc(C)cc4C)CC3)nc2cc1Br	none
CCCN1CCc2c(sc(NC(=O)c3ccc(S(=O)(=O)N(C)c4ccccc4)cc3)c2C(=O)NC)C1	D1 agonist 63
COc1ccc(/C=C/C(=O)NCc2cccnc2)cc1	D1 antag -40
O=C(Cc1cc(=O)[nH][nH]1)N/N=C/c1ccccc1Cl	none
Cc1ccc(C)c(CSc2nc3c([nH]c4ccccc43)c(=O)n2C)c1	none
CCOC(=O)c1ccc(NC(=O)CC2COc3ccccc3O2)cc1 (stereo unspecified)	D1 antag -30
Cc1cccc(C(=O)OCC(=O)NC(=O)Cc2ccccc2)c1O	none
COc1cccc(-c2ccc(NC(=O)C3CCCN(CCCn4cccn4)C3)cc2)c1 (stereo unspecified)	D1 agonist 38
COc1cc(CNCCc2ccccc2)cc(Cl)c1OCc1ccccc1	D1 agonist 40
CCOCCCNC(=O)Cn1nc(CC)n2c(cc3c(OC)cccc32)c1=O	D1 antag -30
C/C(=N\NC(=O)Cc1ccc(Cl)cc1)c1ccc(F)cc1	none
CCC(C(=O)O/N=C(\N)c1ccccc1)c1ccccc1 (stereo unspecified)	none
CCOCCCNC(=S)N(CCO)Cc1cc2cc3c(cc2[nH]c1=O)OCCO3	none
COc1ccccc1CNC(=O)CCNS(=O)(=O)c1ccc2c(c1)oc(=O)n2C	D1 antag -36!
Cc1ccc(S(=O)(=O)N2CCOCC2)cc1C(=O)Nc1ccccc1N1CCOCC1	none
COc1cc(CNC23CC4CC(CC(C4)C2)C3)ccc1OCc1ccccc1	D1 agonist 85, D1 antag -40
CCN(CC)CC(O)Cn1c(C)c(-c2ccccc2)c2cc([N+](=O)[O-])ccc21 (stereo unspecified)	D1 agonist 34
CCOC(=O)Cn1c(=O)oc2cc(S(=O)(=O)Nc3ccc(F)cc3)ccc21	D1 agonist 76.6, D1 antag -65.9
Cc1cccnc1N(C(=O)Nc1ccccc1)C1=NCC(C)(C)S1	none
c1ccc(OCCOc2cccc3cccnc23)cc1	none
COc1cc(CNCc2ccccn2)ccc1OCc1ccc(Cl)cc1	none
CN(C)c1ccc(CNc2nc(-c3ccccc3)nn2S(C)(=O)=O)cc1	none
O=[S+]([O-])(c1c(F)cccc1F)N1CCN([S+](=O)([O-])c2c(F)c(F)c(F)c(F)c2F)CC1	none
Cc1ccccc1C(=O)Nc1sc2c(c1C(=O)N1CCCCC1)CCC(C(C)(C)C)C2 (stereo unspecified)	none
CC(=O)Nc1cccc(C(=O)OCC(=O)NC(=O)Cc2ccccc2)c1	D1 antag -33
COc1ccc(CCNC(=O)CCc2c(C)nc3c(c(C)nn3-c3ccccc3)c2C)c(OC)c1	none
CN1CCCN(C(=O)CSc2ccccc2)CC1	TRHR PAM 31
O=C(O)[C@H]1CCCC[C@H]1C(=O)NCCNC(=O)[C@@H]1CCCC[C@@H]1C(=O)O	none
Cn1cc(C(=O)NCCc2ccccc2)c(=O)c2cc(S(=O)(=O)N3CCCCC3)ccc21	none
O=C(CNC(=O)c1ccc(-c2ccccc2)cc1)OC(C(=O)Nc1cc(C(F)(F)F)ccc1Cl)c1ccccc1 (stereo unspecified)	none
Cn1nnnc1SCC(=O)Nc1ccc(Oc2ccc(Cl)cc2)cc1	D1 antag -30
Cc1ccc(C(=O)/C=C/c2cc(Br)cc(Br)c2O)o1	D1 agonist 43
Cc1nn(C)c(C)c1/C=N/NC(=O)C(C)(C)Oc1ccc(Cl)cc1	D1 antag -38.4
CCC1=Nc2cc(C(=O)NCc3cccnc3)ccc2Sc2ccc(C)cc21	D1 antag -76
COc1ccc(CC(=O)NNC(=O)CCc2ccccc2)cc1OC	D1 antag -34
Cc1cc(C)nc(NC(=NCCc2c[nH]c3ccc(Cl)cc23)NC(=O)c2ccccc2C)n1	none
COc1ccc(C(=O)O)cc1S(=O)(=O)Nc1cccc(C)c1	none
CC(=O)c1cccc(NC(=O)NC2CCCc3ccccc32)c1 (stereo unspecified)	none
N#CC(C#N)=C(Nc1ccc(F)cc1)SCc1cccc(F)c1	D1 agonist 34, D1 antag -44
CCC(C)NC(=O)C1CCC(CNS(=O)(=O)c2ccc3c(c2)CC(C)N3C(=O)C2CC2)CC1 (stereo unspecified)	none
CS(=O)(=O)Oc1ccc2c(c1)O/C(=C\c1cccnc1)C2=O	none
CC(C)/C=C/CN1CCCC(N2CCN(c3cccc(Cl)c3)CC2)C1 (stereo unspecified)	D1 antag -37.1
COCCCNC(=O)c1ccc(-n2nc(C(F)(F)F)cc2-c2cccs2)cc1	none
